A selection: hits, their analogues and other compounds. The true share with any hit is near 2.8%.
D3 antag: qHTS of D3 Dopamine Receptor Antagonist: qHTS. AID 652054, 2013. D(3) dopamine receptor (Homo sapiens), P35462. 360,000 tested, 2.5% active. D3R cells, DiscoveRx beta-arrestin luminescence, antagonist mode; stronger effect = lower value. max response, negative = inhibition, %; in the data active = max response below about -50%; inconclusive = no clear call, values can overlap the other calls; note: % is set by controls: 0 for no effect and ±100 for the full control effect
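Cells expressing the human receptor were seeded at 1500 cells/well, incubated overnight at 37 degrees C in 5% CO2, then exposed to library compounds with dopamine controls for 90 minutes at 37 degrees C before luminescent detection.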
PTHR1 ag: qHTS for PTHR1 Agonists: Primary Screen; Parathyroid hormone/parathyroid hormone-related peptide receptor (Homo sapiens), Q03431; HEK293 GP2 PTHR1 cells, GloSensor cAMP luminescence, 1 h; Potency, µM (doses to about 115 µM), for inactives: top-dose activation, hits mostly activators; 410,000 tested, 0.075% active; note: potency is the fitted concentration of half-maximal effect; nearly all actives have a fitted effect of over 55% in size
Target sequence (Q03431 whole entry, looked up): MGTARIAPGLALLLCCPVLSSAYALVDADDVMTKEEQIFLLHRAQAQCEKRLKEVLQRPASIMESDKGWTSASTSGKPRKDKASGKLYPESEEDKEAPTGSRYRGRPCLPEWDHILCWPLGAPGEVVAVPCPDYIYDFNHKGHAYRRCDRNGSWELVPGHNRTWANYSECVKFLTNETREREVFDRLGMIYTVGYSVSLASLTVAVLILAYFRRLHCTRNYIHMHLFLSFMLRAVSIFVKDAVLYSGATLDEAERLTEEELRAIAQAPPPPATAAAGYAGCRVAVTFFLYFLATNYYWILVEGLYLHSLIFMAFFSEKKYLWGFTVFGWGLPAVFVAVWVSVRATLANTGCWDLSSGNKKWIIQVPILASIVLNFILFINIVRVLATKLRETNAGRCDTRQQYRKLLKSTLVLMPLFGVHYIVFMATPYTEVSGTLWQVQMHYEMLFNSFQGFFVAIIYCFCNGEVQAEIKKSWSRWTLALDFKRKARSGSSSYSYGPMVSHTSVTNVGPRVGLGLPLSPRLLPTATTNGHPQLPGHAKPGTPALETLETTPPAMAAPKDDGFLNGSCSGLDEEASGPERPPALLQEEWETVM
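HEK-293-derived GP2 cells expressing PTHR1 and a GloSensor cAMP reporter, 3,000/well, plated overnight, given luciferin plus IBMX (each 0.5 mM as added) for 1 h at 37 °C, then compound for 1 h at 37 °C. Luminescence was read after 15 min at room temperature.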
MBNL1 CUG block: qHTS Assay for Inhibitors of MBNL1-poly(CUG) RNA binding; Muscleblind-like protein 1 (Homo sapiens), Q9NR56; TR-FRET MBNL1-His/biotin-(CUG)12 binding, 665/545 ratio; Potency, µM (titrated, usually from 57.5 µM), without a hit: top-dose activity change, negative = inhibition, actives largely listed as inhibitors; 280,000 tested, 0.036% active; AID 2675, 2010; active = well fitted inhibition curve with a large enough effect in the signal ratio, with a control signal flat, not every such curve was filed as active; inconclusive = small, poorly fitted or top-dose-only effect, or effect the other way, or a change in a side signal; inactive = no such curve, though single readings can be large or run the other way; the % refers to the signal ratio; note: potency is the fitted concentration of half-maximal effect; % is set by controls: 0 for no effect and ±100 for the full control effect
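TR-FRET between His-tagged MBNL1 and biotin-(CUG)12 RNA, detected with Tb anti-His antibody (0.055 ng/ul) and streptavidin-XL665 (5 nM), 60 min at room temperature. Compounds titrated 92 nM to 58 uM; 665/545 nm ratio normalized to buffer and complex controls.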
CBFb RUNX1 block: qHTS Assay for Compounds Blocking the Interaction Between CBF-beta and RUNX1 for the Treatment of Acute Myeloid Leukemia; Runt-related transcription factor 1 (Homo sapiens) + Core-binding factor subunit beta …; AlphaScreen CBFb-His/RUNX1-biotin binding, biochemical; Potency, µM (doses to about 59.8 µM), for inactives: at the top dose activity, negative = inhibition, hits mostly inhibitors; 230,000 tested, under 10 active; AID 1477, 2009; note: % of control where 0% means no effect
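CBFb-His/RUNX1-biotin, 30 nM each, preincubated 20 min RT; compound 15 min RT; Ni + streptavidin beads 50 ng each, 90 min RT; AlphaScreen read.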
DRD3 agonist: qHTS of D3 Dopamine Receptor Agonist: qHTS; 410,000 tested, 0.58% active; D3R DiscoveRx beta-arrestin cells, luminescence, 90 min; AID 652048, 2013; max activation, %; in the data active = max activation above about 30%; note: 0% is about no effect
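Cells at 1500/well, incubated overnight, then treated with pinned compounds (dopamine as control) for 90 min at 37 degrees C. DiscoveRx reagent added for 30 - 60 minutes at room temperature; luminescence read.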
a7 integrin act: qHTS for Activators of Integrin-Mediated Alleviation for Muscular Dystrophy; alpha7betagal myoblasts, beta-gal FDG fluorescence, 48 h; Potency, µM (doses to about 38.3 µM), without a hit: at the highest dose activation, most hits filed as activators; 350,000 tested, 0.064% active; AID 624291, 2012;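 note: potency is the fitted concentration of half-maximal effect; 100% = response of the positive control SU9516; nearly all actives have a fitted effect of over 60% in size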
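alpha7betagal+/- myoblasts (passage 13, 250/well) treated 48 h at 37C with compounds at 1:260 dilution of DMSO stock. Lysed, then beta-galactosidase activity read as FDG fluorescence (ex 480/em 540) after 30 min, with pre-read for autofluorescence.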
Active calls of the source: *; i = inactive; ? = inconclusive; / = no result given; [ ] = another dose, or the depositor's remark. Unless noted, calls come from the whole dose curve; as a rule, active = well fitted curve in the direction sought with a large enough effect; inconclusive = small, poorly fitted or top-dose-only effect, or another doubt; inactive = no such curve, though single readings can be large; an effect the other way counts as inactive or inconclusive.

SMILES	D3 antag	PTHR1 ag	MBNL1 CUG block	CBFb RUNX1 block	DRD3 agonist	a7 integrin act
CC(O)CNCCCOc1ccc(Cl)cc1C(C)(C)C (stereo not drawn)	-53*	-11%	-2%	17%	-14	-72%
CCOc1cc2[nH]c(=O)n(CCCC(=O)N3CCN(c4ccc(OC)cc4)CC3)c(=O)c2cc1OCC	/	i	/	/	30*	/
O=C(CCCCCn1c(=S)[nH]c2cc3c(cc2c1=O)OCO3)N1CCN(c2ccccc2)CC1	4	i	4%	/	-15	?
COc1ccc(-c2[nH]ncc2/C=N/NC(=O)c2ccc(Br)cc2)c(OC)c1	-66*	-22%	?	-3%	-38	-26%
CC(C)(C)c1ccc(OCC(O)CN2CCN(c3ccccn3)CC2)cc1 (stereo not drawn)	0	-13%	0%	/	64*	-42%
Cc1nc(C#N)c(N/N=C/c2c(F)cccc2Cl)o1	-64*	-22%	45%	1%[2.36 µM]	-2	-5%
CCC(C)c1ccc(O)c(NC(=S)NC(=O)c2cccnc2)c1 (stereo not drawn)	-63*	-24%	-4%	-10%	-41	3%
CSc1nnc(NC(=O)c2ccc(S(=O)(=O)N3CCOCC3)cc2)s1	-59*	-37%	-9%	/	2	2%
CN1CCN(S(=O)C23CC4CC(CC(C4)C2)C3)CC1 (stereo not drawn)	-89*	i	-9%	-1%	-16	14%
CC(CN(C)Cc1ccccc1)OC(=O)c1ccc2c(c1)OCCO2 (stereo not drawn)	-77*	i	-4%	13%	0	0%
COc1ccccc1N1CCN(S(=O)(=O)c2ccc3c(c2)n(C)c(=O)n3C)CC1	-11	-16%	4%	-9%	2	-10%
Cc1ccc(NC(=O)CCCn2c3ccccc3c(=O)c3cc(C)ccc32)c(Br)c1	/	-56%	/	/	39*	/
O=C(NCCCN1CCc2ccccc2C1)C1CCN(c2nnc(-n3cccc3)s2)CC1	-82*	i	-17%	-3%	-9	-5%
CC(=O)c1ccc(NC(=O)C(C)Nc2ccc(Cl)cc2)cc1 (stereo not drawn)	-56*	-16%	3%	5%	-12	10%
CN(C)CCC=C1c2ccccc2C(C)(C)c2ccccc21	/	/	/	/	-16	/
CC(O)(c1ccc(F)c(F)c1)c1nc(-c2cnc3ccccc3c2)cs1 (stereo not drawn)	-7	-77%	/	/	-21	/
CCOC(=O)c1c(C)[nH]c(CCC(=O)Nc2cc(C)ccc2OC)c1C	/	i	/	/	-5	/
O=C(OC1CC2CC1[C@H]1CCCCN1C2=O)N1CCN(c2ccccc2)CC1 (stereo partly drawn)	4	i	/	/	7	/
CCCCNCCOCCOc1ccc(Cl)cc1Br	-87*	-20%	-12%	5%	-24	-46%
Cc1cc(F)ccc1-c1cc(C(=O)NCc2cccs2)[nH]n1	-77*	-12%	/	/	-22	/
O=c1[nH]c(-c2ccccn2)nc2ccccc12	-74*	-59%[57.5 µM]	20%	-5%	-9	-57%
COc1ccc(/C=N/NC(=O)C[n+]2ccccc2)c(OC)c1OC	-51*	i	/	1%	-12	2%
COCCc1nn2c(=O)cc(COC(=O)c3ccc4c(c3)OCO4)nc2s1	/	i	/	/	-11	/
CCOC(=O)N1CCN(C(=O)CN(c2cccc(Cl)c2)S(=O)(=O)c2ccccc2)CC1	/	-23%	/	/	1	/
CCN(CC)S(=O)(=O)c1cc([N+](=O)[O-])ccc1NNC(=O)Nc1ccc(F)cc1	-72*	-6%	?	-7%	-1	-16%
SMILES	D3 antag	PTHR1 ag	MBNL1 CUG block	CBFb RUNX1 block	DRD3 agonist	a7 integrin act
O=C(Nc1cccc2cccnc12)c1csc([C@@H]2O[C@H](CO)[C@H](O)[C@H](O)[C@H]2O)n1	-117*	i	/	/	-21	/
COc1ccc(CN(C(=O)c2nsc(Cl)c2Cl)C(C(=O)NC2CCCC2)c2ccc(C)cc2)cc1 (stereo not drawn)	-25	-14%	/	7%	-11	-5%
CCC(O)CNc1nc(-n2nc(C)cc2C)nc2sc3c(c12)CCCC3 (stereo not drawn)	/	/	103%	-3%	/	/
COc1ccc(C(=O)NNC(=O)CSc2nnc(COc3ccccc3OC)n2C)cc1	2	-17%	-6%	-8%	-6	10%
COc1ccc(N2CCN(CCNC(=O)c3ccc4nc5ccccc5c(=O)n4c3)CC2)cc1	13	i	?	/	3	-17%
CN1C(=O)/C(=C2/C=Cc3ccccc3N2CCCS(=O)(=O)O)SC1=S	-125*	i	?	?	-25	12%
COc1cnc(-c2ccccn2)nc1Sc1c(Cl)cccc1Cl	-65*	i	6%	?	-9	-10%
OC(CSc1ccccc1)CN1CCN(c2ccccc2)CC1 (stereo not drawn)	?	-8%	/	/	-2	22%
CC(=O)Oc1ccc(Cl)cc1CN(C(C)=O)C1CCCCC1	-16	i	/	/	-10	-21%
CC(=O)Nc1ccc(CN(C)CC2CCCN(CCc3cccc(C(F)(F)F)c3)C2)cc1 (stereo not drawn)	-11	-6%	-6%	/	-8	-55%
c1ccc(CCCCNCC2COc3ccccc3O2)cc1 (stereo not drawn)	-91*	-13%	2%	-4%	-8	-10%
COc1ccc(CN2CCC[C@]3(N[C@H](c4ccccc4)[C@@H]4C(=O)N(C)C(=O)[C@@H]43)C2=O)cc1	-20	-1%	/	/	-4	2%
CCCc1nnc(NC(=O)CCC(=O)N2CCN(CCn3c(C)ccc3C)CC2)s1	0	i	-6%	1%	-1	-16%
CC1=C/C(=C(/c2cc(C)c(O)c(Br)c2)c2ccccc2S(=O)(=O)O)C=C(Br)C1=O	-60*	-1%	?	/	-17	2%
OCCC1CN(Cc2cccc(-c3ccco3)c2)CCN1Cc1ccsc1 (stereo not drawn)	-77*	-11%	-1%	-4%	-10	?
COC(=O)c1cc2occc2n1CC(=O)Nc1ccc(C(C)C)cc1	/	i	/	/	-1	/
CC(=O)Nc1ccc(Sc2ncccc2C(=O)Nc2cc(Cl)cc(Cl)c2)cn1	-52*	i	-2%	5%	-33	-14%
